Rows were chosen to be rich in hits. Some 17% of all compounds tested hit in one or more screens of this group.
TDP1 cell noCPT = qHTS for Inhibitors of human tyrosyl-DNA phosphodiesterase 1 (TDP1): qHTS in cells in absence of CPT | DT40 Tdp1-/- hTDP1 cells, no CPT, ATP luminescence, 48 h | Potency, µM (doses to about 46.2 µM), most hits filed as inhibitors | 420,000 tested, 15% active; note: nearly all actives have a fitted effect of over 55% in size
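Readout: luminescence from CellTiter-Glo after 30 min in the dark at RT. Cells: DT40 Tdp1-/- with stable hTDP1, 400/well. Exposure: compounds alone, ≥48 hr, 37 °C.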
TDP1 cell CPT = DT40-hTDP1 cell growth loss with CPT; chicken DT40 Tdp1-/-;hTDP1 cells + 20 nM CPT, ATP luminescence, 48 h; Potency, µM (titrated, usually from 46.2 µM), most hits filed as inhibitors; 420,000 tested, 12% active; AID 686979; note: nearly all actives have a fitted effect of over 55% in size
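Chicken DT40 Tdp1-/- cells stably complemented with human TDP1 were seeded at 400 cells/well in medium containing 20 nM camptothecin, exposed to pin-transferred compounds, and grown at 37 °C for at least 48 hr. Viability was read as ATP luminescence.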
TDP1 block = TDP1 (human) enzyme inhibition; Q9NUW8; recombinant TDP1, AlphaScreen DNA substrate cleavage; Potency, µM (highest dose often 130 µM), actives largely listed as inhibitors; 350,000 tested, 0.28% active; note: nearly all actives have a fitted effect of over 40% in size
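Compounds were preincubated with Tdp1 (1 nM final) for 15 min at room temperature before substrate (15 nM final) started a 5 min reaction; beads (10 ug/ml final) were then added for 10 min before AlphaScreen detection.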
ClpP mod = qHTS Assay for Activators of ClpP; ATP-dependent Clp protease proteolytic subunit (Bacillus subtilis (strain 168)), P80244; purified B. subtilis ClpP, FRET peptide cleavage, 20 min; Potency, µM (doses to about 57.5 µM); 340,000 tested, 1.9% active; AID 651965, 2013; active = well fitted falling curve with a large enough effect; inconclusive = small, poorly fitted or top-dose-only effect; inactive = no such curve, though single readings can be large or run the other way; note: the source files actives as falling curves though it sought activators and does not explain the sign; nearly all actives have a fitted effect of over 65% in size
Target sequence (P80244 whole entry, looked up): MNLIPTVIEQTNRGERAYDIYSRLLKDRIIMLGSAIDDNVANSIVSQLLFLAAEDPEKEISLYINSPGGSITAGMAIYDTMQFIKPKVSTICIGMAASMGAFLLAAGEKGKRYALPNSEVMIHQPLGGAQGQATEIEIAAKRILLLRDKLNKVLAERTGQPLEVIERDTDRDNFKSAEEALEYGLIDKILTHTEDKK
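FRET quenching reversal measured ClpP activation: 10 microg/mL B. subtilis ClpP at pH 8 with the FRET-FV decapeptide, read at 430 nm after 320 nm excitation. The 20-min minus 0-min signal was scaled between DMSO/no-enzyme wells and ADEP (5.8 microM final).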
Large screens that a line does not name were inactive. Unless noted, calls come from the whole dose curve; as a rule, active = well fitted curve in the direction sought with a large enough effect; inconclusive = small, poorly fitted or top-dose-only effect, or another doubt; inactive = no such curve, though single readings can be large; an effect the other way counts as inactive or inconclusive.

Cc1ccc(-n2nnnc2CNC(=O)c2cc(C(F)(F)F)cc(C(F)(F)F)c2)cc1C	TDP1 cell noCPT 16µM, TDP1 cell CPT inconclusive
COc1ccc(Cc2c(-c3ccc(C)cc3)nc3cc(C)c(Br)c(C)n23)c(C)c1	TDP1 cell noCPT inconclusive, TDP1 cell CPT 2.3µM (no result: TDP1 block)
CCOc1ccc(CCNC(=O)CCCn2nc(C)c3sc4ccccc4c3c2=O)cc1OCC	TDP1 cell noCPT 18µM, TDP1 cell CPT 23µM, ClpP mod inconclusive
c1ccc(Nc2nc3ccccc3n3nnnc23)cc1	TDP1 cell noCPT inconclusive, TDP1 cell CPT inconclusive (no result: TDP1 block)
NC(=O)c1nsc(C(=O)N(c2cccc(F)c2)C(C(=O)NC2CCCC2)c2ccc(O)cc2)c1N (centres undefined)	none (no result: ClpP mod)
Cc1cccc(C)c1NC(=O)c1sccc1SCC#N	TDP1 cell noCPT inconclusive, TDP1 cell CPT 11.2µM
O=C1c2ccccc2C(=O)N1CCc1ccccc1	TDP1 cell noCPT inconclusive, TDP1 cell CPT inconclusive (no result: TDP1 block)
O=[N+]([O-])c1cccc(/C=N/n2c(C3CCCCC3)n[nH]c2=S)c1	TDP1 cell noCPT 16.4µM, TDP1 cell CPT inconclusive
COCc1cc(C)nc(OCC(=O)N/N=C/c2ccc(C)cc2)c1C#N	TDP1 cell noCPT 9.2µM, TDP1 cell CPT 11.6µM
CCCCOC(=O)CCc1nc2ccccc2[nH]c1=O	ClpP mod inconclusive
CC(C)CCC[C@@H](C)[C@@H]1CC[C@H]2C3=CC=C4CC(O)CC[C@]4(C)[C@H]3CC[C@@]21C (some centres undefined)	none (no result: TDP1 cell noCPT, TDP1 cell CPT, ClpP mod)
Fc1ccc(CNCCCSc2nnnn2-c2ccccc2)cc1	TDP1 cell CPT inconclusive
CCOC(=O)C1CCCN(C(=S)Nc2ccc(F)cc2)C1 (centres undefined)	none (no result: ClpP mod)
Cc1ccc(-c2ccc([C@H]3[C@H]4C=CC[C@@H](C)[C@@H]4C(=O)N3Cc3ccccc3)c(F)c2)cc1	TDP1 cell noCPT inconclusive, TDP1 cell CPT inconclusive, ClpP mod inconclusive
CCCN1C(=O)C(=O)c2cc(C)ccc21	TDP1 cell noCPT 3.3µM, TDP1 cell CPT 2.1µM
CCOC(=O)C1CCCN(C(=O)COc2ccc(C(=O)c3ccc(F)cc3)cc2)C1 (centres undefined)	TDP1 cell noCPT inconclusive, TDP1 cell CPT 18µM
CCN(CC)C(=O)[C@H]1CC(CC(=O)NCC23CC4CC(CC(C4)C2)C3)C(=O)N2CCc3c([nH]c4ccc(OC)cc34)[C@]12C (some centres undefined)	TDP1 cell noCPT 13µM, TDP1 cell CPT 21µM
CC(C)CNc1cc(NC2CCCCC2)c2c3c(onc13)-c1ccccc1C2=O	TDP1 cell noCPT inconclusive, TDP1 cell CPT inconclusive
CCCCCCSc1ccc([C@H]2N[C@@](Cc3ccccc3)(C(=O)OC)[C@H]3C(=O)N(C)C(=O)[C@@H]23)cc1	TDP1 cell noCPT 21µM, TDP1 cell CPT inconclusive
O=C(CCN1C(=O)/C(=C/c2ccc(Cl)cc2)SC1=S)NC1C=CS(=O)(=O)C1 (centres undefined)	TDP1 cell noCPT inconclusive, TDP1 block inconclusive
CCOc1ccc(NC(=O)C2C3CC/C=C\CCC32)cc1 (centres undefined)	none
CCOC(=O)c1ccc(NC(=O)Cn2c(-c3nonc3N)nc3ccccc32)cc1	TDP1 cell noCPT inconclusive, TDP1 cell CPT 16µM
c1ccc(COc2cccc(-c3cc4nc(NCCN5CCOCC5)ccn4n3)c2)cc1	TDP1 cell noCPT 13µM, TDP1 cell CPT 26µM (no result: TDP1 block)
CC1CC(C)CN(CCCSc2ccccc2)C1 (centres undefined)	ClpP mod inconclusive
CC(=O)Nc1ccc(S(=O)(=O)NCCc2csc3nc(-c4ccc(Cl)cc4)nn23)cc1	TDP1 cell noCPT 16µM, TDP1 cell CPT 21µM
Cc1ccc(N=C2NC(=O)/C(=C/c3cccs3)S2)cc1C	TDP1 cell noCPT 10µM, TDP1 cell CPT 13µM
CCCCCCCCN1C(=O)[C@H](CC(=O)N2CCOCC2)C[C@@]2(C(=O)OCC)CCCC=C12	TDP1 cell noCPT 9.2µM, TDP1 cell CPT 12µM (no result: TDP1 block)
O=[N+]([O-])c1cncc([N+](=O)[O-])c1Nc1cccc(O)c1	TDP1 cell noCPT 4.1µM, TDP1 cell CPT 5.2µM
COC(=O)C12CC3CC(C1)CC(n1cnc(Cl)n1)(C3)C2	TDP1 cell CPT inconclusive
COc1nccnc1NS(=O)(=O)c1ccc(N=Cc2c(C)[nH]n(-c3ccc(Cl)cc3)c2=O)cc1	none (no result: TDP1 cell noCPT, TDP1 cell CPT, ClpP mod)
O=C1NCCN1CCNc1nc(NCc2ccccc2)nc2ccsc12	TDP1 cell noCPT inconclusive, TDP1 cell CPT inconclusive (no result: TDP1 block)
N#CC(C#N)=CC1=C2OC(c3ccccc3)=CC(c3ccccc3)=C2CCC1	TDP1 cell noCPT 13µM, TDP1 cell CPT 26µM
C=C1CCN(C(CC(C)C)C(=O)NN2CCOCC2)S(=O)(=O)c2ccccc21 (centres undefined)	none (no result: TDP1 cell noCPT, TDP1 cell CPT, ClpP mod)
CCOC(=O)C1(C)NC(c2ccc(OC)c(OC)c2)C2C(=O)N(CC)C(=O)C21 (centres undefined)	none
CCOC(=O)c1ccc(N=c2sc(C(=O)OC)cc(=O)n2CCCN2CCOCC2)cc1	TDP1 cell noCPT 14.6µM, TDP1 cell CPT 14.6µM
O=C(CN1C(=O)NC2(CCCCC2)C1=O)NCc1ccc2c(c1)OCO2	none
CC1=C(C)CC(C(=O)NNC(=O)c2cccc(Cl)c2)C(C(=O)O)C1 (centres undefined)	TDP1 cell noCPT inconclusive
O=C(CCc1ccccc1)Nc1ccc2ccccc2n1	none
CCOC(=O)Cc1csc(SCn2nnc3ccccc3c2=O)n1	TDP1 cell noCPT inconclusive
COc1cc(-c2nc(C(N)=O)c3c(n2)n(-c2cccc(C)c2)c(=O)n3C)cc(OC)c1OC	ClpP mod 22.4µM (no result: TDP1 cell noCPT, TDP1 cell CPT)
Cc1noc(C)c1S(=O)(=O)NC(=O)C1(C)CCN1C(=O)Cc1ccc(Cl)cc1Cl (centres undefined)	none (no result: TDP1 block)
Nc1cc2[nH]c(=O)c3ccccc3c2cc1[N+](=O)[O-]	TDP1 cell noCPT inconclusive, TDP1 cell CPT 23µM (no result: TDP1 block)
Clc1cccc(-c2nnc(-c3ccccc3)o2)c1	TDP1 cell noCPT 23µM, TDP1 cell CPT 16µM
N#CC(C#N)=Cc1cc2ccccc2nc1N1CCOCC1	TDP1 cell noCPT 10µM, TDP1 cell CPT 13µM
COc1ccc(C)cc1Nc1n[n+](-c2ccccc2)c(-c2c(Cl)cccc2Cl)s1	TDP1 cell noCPT 13µM, TDP1 cell CPT 21µM (no result: TDP1 block)
Cc1ccc(NC(=O)C2CCCN(c3ncnc4c3nc3n4CCCCC3)C2)cc1Cl (centres undefined)	TDP1 cell noCPT 21µM, TDP1 cell CPT inconclusive
CCOc1ccc(NC(=O)CCC(=O)NNC(=O)Nc2ccc(Cl)cc2)cc1	none (no result: ClpP mod)
O=C(CN1C(=O)NC2(CCc3ccccc32)C1=O)NCc1cccc(C(F)(F)F)c1 (centres undefined)	none (no result: ClpP mod)
Cc1ccc(CCNC(=O)C2COc3ccccc3C2)cc1 (centres undefined)	TDP1 cell CPT inconclusive
C[C@@H]1COC(=O)[C@@H](CC(=O)OC(C)(C)C)C/C=C\C[C@H](CC(=O)N(CCO)Cc2ccccc2)C(=O)N1	TDP1 cell noCPT inconclusive, TDP1 cell CPT inconclusive
O=C(Nc1ccc(Cl)cc1)NC1CCCCC1Cc1ccco1 (centres undefined)	TDP1 cell noCPT 18.4µM, TDP1 cell CPT inconclusive
CN(Cc1ccccc1)C(=O)CN(c1ccccc1Cl)S(C)(=O)=O	none (no result: TDP1 block)
NS(=O)(=O)c1ccc(CCNc2ccn3nc(-c4ccc(OCCN5CCOCC5)cc4)cc3n2)cc1	TDP1 cell noCPT 15µM, TDP1 cell CPT 18µM (no result: TDP1 block)
CCCCC[C@H](C)N1C[C@H](COCc2ccccc2)Oc2cc(N3CC[C@@H](N(C)C)C3)ccc2S1(=O)=O	TDP1 cell noCPT inconclusive, TDP1 cell CPT inconclusive (no result: TDP1 block)
CCc1ccc(NC(=O)Cn2c(-c3cncs3)nc3ccccc32)cc1	TDP1 cell noCPT 15µM, TDP1 cell CPT inconclusive, ClpP mod inconclusive
CCCc1nc(SCC(=O)N2CCc3ccccc32)c2c(=O)n(C)c(=O)n(C)c2n1	none (no result: TDP1 cell noCPT, TDP1 cell CPT, ClpP mod)
COC(=O)c1ccc(COC(=O)CCc2nc(-c3ccccc3)c(-c3ccccc3)o2)cc1	ClpP mod 32µM

Bioassay records as filed in PubChem.
